Assay outcomes as filed in PubChem.
Shown are actives, neighbours in structure and some others; about 21% of the full set was active somewhere.
CHX counter – Cycloheximide Counterscreen for Small Molecule Inhibitors of Shiga Toxin. cell reporter, cycloheximide protein synthesis inhibition counterscreen. max response, %. 300,000 tested, 12% active. AID 2314, 2010; in the data active = max response mostly above about 13%, no sharp cut-off; inactive = mostly below about 14%; also: read at 38.3 µM for the half of the compounds with a filed dose; 0% is about no effect
AMA1-RON2 inh – qHTS for Inhibitors of AMA1-RON; Towards Development of Antimalarial Drug Lead: Primary Screen. Plasmodium falciparum AMA1 (3D7) - RON2 peptide interaction. AlphaScreen AMA1-biotinylated RON2 peptide binding. Potency, µM (series often up to 58.2 µM), inactives show at the top dose activity change, negative = inhibition, hits mostly inhibitors. 360,000 tested, 0.2% active. AID 720542, 2013;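 also: potency is read from the fitted curve at half-maximal effect; 0% = vehicle wells and -100% = peptide control; nearly all actives have a fitted effect of over 45% in size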
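AMA1 (3D7) with his tag at 25 nM final met compounds first, then biotinylated RON2 peptide at 25 nM; detection used donor plus acceptor beads, 10 µg/mL apiece, read by AlphaScreen after 30 min at room temperature.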
HCV inh – qHTS Assay for Inhibitors of Hepatitis C Virus (HCV) | Huh7.5.1 HCVcc-Cre infection, luciferase reporter, 44 h | Potency, µM (series often up to 41.8 µM), without a hit: at the highest dose activity change, negative = inhibition, most hits filed as inhibitors | 340,000 tested, 3.4% active | AID 651820, 2012; also: potency is read from the fitted curve at half-maximal effect; % is scaled to controls: 0 for no effect and ±100 for the full control effect
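HCVcc-Cre virus at an moi near 0.5 was added right after compound to cells cultured 4 h from seeding (1,000 cells/well). Luciferase activity was determined 44 h later, 15 min after substrate addition at RT.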
Pf growth 96h – Primary qHTS for delayed death inhibitors of the malarial parasite plastid, 96 hour incubation | P. falciparum luciferase reporter growth, 96 h | 320,000 tested, 6.9% active | Potency, µM (titrated, usually from 28.7 µM), without a hit: top-dose activity change, negative = inhibition, actives largely listed as inhibitors | AID 504834, 2011; also: potency is read from the fitted curve at half-maximal effect; % is scaled to controls: 0 for no effect and ±100 for the full control effect
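Two parasite generations (96 h, 37 C, 5% CO2) of compound exposure in infected erythrocytes (0.05% parasitemia, 2% hematocrit). Luciferase-reporter P. falciparum; decreased luminescence indicates inhibited growth, aimed at apicoplast-acting delayed death.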
Pf growth 48h – Primary qHTS for delayed death inhibitors of the malarial parasite plastid, 48 hour incubation; P. falciparum luciferase growth in erythrocytes, 48 h; Potency, µM (series often up to 28.7 µM), for inactives: top-dose activity change, negative = inhibition, usual class: inhibitors; 310,000 tested, 5.9% active; AID 504832, 2011; also: potency is read from the fitted curve at half-maximal effect; % is scaled to controls: 0 for no effect and ±100 for the full control effect
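First compound was added to culture medium, then infected red cells at 0.1% parasitemia and 2% hematocrit (final). After incubation at 37 C under 5% CO2, luciferase detection reagent was dispensed and light output recorded.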
Shiga inhibitor – A qHTS for Small Molecule Inhibitors of Shiga Toxin; Vero cells, Shiga toxin protein synthesis inhibition reporter; inhibition, % at 38.7 µM; 290,000 tested, 9.2% active; in the data active = inhibition mostly above about 28%, no sharp cut-off; inactive = mostly below about 43%; also: 0% is about no effect
* marks the source's active call; other numbers are inactive results; ? = inconclusive; / = no result given; + = active, no number; [ ] = dose if it differs, or a comment. Unless noted, calls follow the shape of the dose curve; as a rule, active = well fitted curve in the direction sought with a large enough effect; inconclusive = small, poorly fitted or top-dose-only effect, or another doubt; inactive = no such curve, though single readings can be large; an effect the other way counts as inactive or inconclusive.

SMILES	CHX counter	AMA1-RON2 inh	HCV inh	Pf growth 96h	Pf growth 48h	Shiga inhibitor
CCO[C@H]1OC(C(=O)Nc2ccccc2)=C[C@@H](C)[C@@H]1CCCO	11*	2%	6%	32%	31%	6
O=C(O)c1cc(-c2ccccc2)c(N2CCOCC2)s1	-2	0%	-3%	110%	/	-12
CCCCCn1c(SCc2cccc(C)c2)nc2c1c(=O)[nH]c(=O)n2C	1	-6%	?	9.3µM*	?	-3
Cc1ccc(Cc2nc(-c3ccncc3)no2)cc1	14	-10%	5%	-37%[1.15 µM]	4%	54*
Cc1ccc(O)c(-c2cc(-c3ccc(F)cc3)no2)c1	37*	-2%	5%	?	10µM*	122*
CC(Cc1ccc(O)c(O)c1)C(C)Cc1ccc(O)c(O)c1 (stereo not given)	/	?	10µM*	15µM*	?	/
CCOc1ccc(-n2c(SCC(N)=O)nc3c(c2=O)SCC3)cc1	-1	-4%	-15%	-30%	8.3µM*	17
CC(C)=CCC[C@H](C)CC1Cc2[nH]c(=S)[nH]c(=O)c2C(c2ccc(Cl)cc2)O1 (stereo not given in full)	/	105%	/	/	/	/
CC(=O)O[C@]1(C(C)=O)CC[C@H]2[C@@H]3C=C(C)C4=CC(=O)CC[C@@H]4[C@H]3CC[C@@]21C	/	5%	11%	?	13µM*	/
Cc1ccc(S(=O)(=O)Nc2ccc3nc(C)sc3c2)cc1	0	1%	?	47%	?	17
N#Cc1nc(-c2ccccc2F)oc1NCCc1ccccc1	41*	?	?	-1%	38%	37
Cc1ccc(NC(=S)/C(C#N)=C2/Nc3ccccc3S2)cc1	/	85%	/	/	/	/
CCOc1nc(-c2ccccc2)ccc1-c1noc(-c2cccs2)n1	-3	3%	1%	?	?	-7
COc1ccc(-c2cn3cccnc3n2)cc1NC(=O)C1CC1	1	2%	?	9.3µM*	25%	-10
COCC(=O)Nc1nc2ccccc2s1	29*	8%	-11%	32%	47%	50*
CC1=C(C(=O)N2CCCCCC2)CC(CC(=O)NCCCN(C)C)C(=O)N1Cc1ccc(F)cc1 (stereo not given)	/	2%	/	/	/	/
Cc1cccc(C(=O)NNC(=O)c2ccc(Cl)cc2)c1O	30*	-6%	1%	89%	78%	79*
CCN1C(=O)[C@H]2[C@H]3CN=C(SCc4ccc(C)cc4)N3[C@@](C)(C(=O)OC)[C@H]2C1=O	/	-2%	19%	/	/	/
Cc1nc2cc(-c3ccc(Cl)cc3)nn2c(NCCN(C)C)c1C	60*	?	18µM*	10µM*	?	80*
CC1CCCN(C(=O)c2ccc(COc3ccccc3Br)cc2)C1 (stereo not given)	9.1*	-4%	?	?	/	15
C=CCN1C(=O)S/C(=C/c2ccc(Sc3nc4ccccc4[nH]3)o2)C1=O	4	-3%	?	19%	43%	-18
Nc1cc(Cl)ccc1C(=O)OCC(=O)NCC1CCCO1 (stereo not given)	/	1%	10%	/	/	/
O=C(c1ccco1)N1CCN(c2ncnc3scc(-c4ccccc4)c23)CC1	4	11%	?	0%	/	-11
Cc1ccc(C(=O)NC(=S)NCCCN2CCOCC2)cc1	20	-23%	-2%	17%	33%	50*
O=c1c2ccccc2c(-c2ccccc2)nn1-c1ccccc1	-2	-14%	-21%	?	?	12
SMILES	CHX counter	AMA1-RON2 inh	HCV inh	Pf growth 96h	Pf growth 48h	Shiga inhibitor
Fc1ccccc1N1CCN(c2cnc3ccccc3n2)CC1	56*	38%	-8%	339%	214%	82*
C1CCC(Nc2nnnn2C2CCCCC2)CC1	-4	1%	0%	6%	21%	20
Cc1ccc(NC(=O)Nc2ccc(Cl)c(Cl)c2)nc1	32*	-7%	4%	?	70%	70*
Cc1cc2nnc(SCc3ccc4c(c3)OCO4)n2c2ccccc12	/	7%	-7%	/	/	/
O=C(/C(=C(\[O-])c1ccccc1)[n+]1ccc2ccccc2c1)c1ccccc1	26*	10%	1%	13µM*	?	+
O=C(Nc1cccc(Cl)c1)Nc1ccc(Br)cc1F	19*	16%	?	?	?	67*
COc1cc(/C(C)=N/NC(=O)CSc2nncn2C)ccc1OCc1ccccc1Cl	38*	-21%	34%	?	?	84*
NS(=O)(=O)c1ccc(N/N=C/c2cn(-c3ccccc3)nc2-c2cccs2)cc1	9.3*	-14%	1.8µM*	0.066µM*	0.19µM*	39*
CNS(=O)(=O)c1ccc(NC(=S)Nc2ccc3c(c2)OCO3)cc1	29*	25%	11%	2%	21%	55*
O=c1[nH]c(=S)[nH]c2c1C(c1cccc(C(F)(F)F)c1)OC(CCc1ccccc1)C2 (stereo not given)	/	84%	/	/	/	/
O=C(c1ccco1)N1CCN(CCOCCOc2cccc3ccccc23)CC1	-6	64%	-27%	12µM*	/	-7
COc1ccc(NC(=S)N(CCN(C)C)C(C)c2ccco2)cc1Cl (stereo not given)	-2	2%	?	10µM*	-13%	-5
CCOc1cc(/C=C2\SC(=N)N(c3nonc3N)C2=O)ccc1OCC(N)=O	0	-8%	?	38%	-20%	-13
C[C@H](CCC(=O)NCC(=O)O)[C@H]1CC[C@H]2C3[C@H](O)C[C@@H]4C[C@H](O)CC[C@]4(C)[C@H]3C[C@H](O)[C@]12C (stereo not given in full)	/	-1%	23%	7%	15%	/
CC(C)(C)CC(C)(C)c1ccc(OCCOCC[N+](C)(C)Cc2ccccc2)cc1	/	-2%	?	0.47µM*	0.93µM*	/
Cc1cc(NC(=O)CN2C(=O)NC(C)(c3ccccc3)C2=O)no1 (stereo not given)	-4	1%	8%	/	-1%	-18
Cc1ccc2nc3c(cc(C(=O)NCc4ccco4)c(=N)n3C3CCCC3)c(=O)n2c1	-2	/	/	?	25%	1
COc1ccc(C2=NN(S(C)(=O)=O)C(c3cccs3)C2)cc1 (stereo not given)	41*	-17%	28%	33%	177%	60*
CCc1ccc(Cn2ncc3c(C(=O)O)cc(C)nc32)cc1	/	3%	-1%	/	/	/
CC(C)(C)OC(=O)N1CCC(C(=O)Nc2cccc(C(=O)NCCCc3ccccc3)c2)CC1	/	-8%	4µM*	/	/	/
